Results with a measured potency or affinity are listed apart.
Assays:
[1] = test system: Staphylococcus aureus; conditions: Concentration 20 uM; ASSAY_TEST Inhibition of Bacterial Growth; detection method Absorption (OD600); MEDIA CAMHB; plate type 384well; NBS; CORNING #3640; time 18 hr
[2] = test system: Escherichia coli; conditions: Concentration 20 uM; ASSAY_TEST Inhibition of Bacterial Growth; detection method Absorption (OD600); MEDIA CAMHB; plate type 384well; NBS; CORNING #3640; time 18 hr

CN1[C@@H]2CC[C@H]1CC(OC(=O)C(CO)c1ccccc1)C2 (stereo partly specified)
Inhibition [1]: 1.53% | Inhibition [2]: -5.78%

CCOC(=O)c1cncn1[C@H](C)c1ccccc1 [ETOMIDATE]
Inhibition [1]: 11.17% | Inhibition [2]: 2.26%

C=C(C)[C@@H]1[C@H]2OC(=O)[C@@H]1[C@]1(O)C[C@H]3O[C@]34C(=O)O[C@H]2[C@]14C.CC(C)(O)[C@@H]1[C@H]2OC(=O)[C@@H]1[C@]1(O)C[C@H]3O[C@]34C(=O)O[C@H]2[C@]14C
Inhibition [1]: 10.5% | Inhibition [2]: 5.19%

CC(C)C(=O)Nc1ccc([N+](=O)[O-])c(C(F)(F)F)c1 [FLUTAMIDE]
Inhibition [1]: 10.52% | Inhibition [2]: 4.1%

C#CCN(C)[C@H](C)Cc1ccccc1.Cl [SELEGILINE HYDROCHLORIDE]
Inhibition [1]: -22.3% | Inhibition [2]: 3.38%

Cl.N=C(N)NC(=O)c1nc(Cl)c(N)nc1N.O.O [AMILORIDE HYDROCHLORIDE]
Inhibition [1]: 11.17% | Inhibition [2]: 2.12%

Cl.O=C1CC[C@@]2(O)[C@H]3Cc4ccc(O)c5c4[C@@]2(CCN3CC2CC2)[C@H]1O5 [NALTREXONE HYDROCHLORIDE]
Inhibition [1]: 14.26% | Inhibition [2]: 5.04%

CCCC(C)(COC(N)=O)COC(=O)NC(C)C (stereo unspecified) [CARISOPRODOL]
Inhibition [1]: -20.34% | Inhibition [2]: 4.18%

Brc1c(NC2=NCCN2)ccc2nccnc12 [BRIMONIDINE]
Inhibition [1]: 7.02% | Inhibition [2]: -2.73%

O=C1Nc2ccc(Cl)cc2C(c2ccccc2Cl)=NC1O (stereo unspecified) [LORAZEPAM]
Inhibition [1]: -3.94% | Inhibition [2]: 2.56%

C[C@]12CCC(=O)C[C@@H]1CC[C@@H]1[C@@H]2CC[C@@]2(C)[C@H]1CC[C@]2(C)O [MESTANOLONE]
Inhibition [1]: -23.2% | Inhibition [2]: 5.51%

Cc1cc(NS(=O)(=O)c2ccc(N)cc2)no1 [SULFAMETHOXAZOLE]
Inhibition [1]: -14.52% | Inhibition [2]: 28.59%

CN1[C@@H]2CC[C@H]1C[C@@H](OC(=O)c1c[nH]c3ccccc13)C2.Cl
Inhibition [1]: 18.1% | Inhibition [2]: -3.68%

Cc1c(OCC(F)(F)F)ccnc1C[S+]([O-])c1nc2ccccc2[nH]1 (stereo unspecified) [LANSOPRAZOLE]
Inhibition [1]: 16.66% | Inhibition [2]: -0.87%

Br.CN1[C@@H]2CC(OC(=O)[C@H](CO)c3ccccc3)C[C@H]1[C@@H]1O[C@@H]12.O.O.O (stereo partly specified)
Inhibition [1]: 15.22%

C[C@]12CCC(=O)C=C1CC[C@@H]1[C@@H]2CC[C@@]2(C)[C@H]1CC[C@]2(C)O [METHYLTESTOSTERONE]
Inhibition [1]: 7.28% | Inhibition [2]: 3.56%

C=C1C[C@@H]2[C@H](CC[C@]3(C)C(=O)CC[C@@H]23)[C@@]2(C)C=CC(=O)C=C12 [EXEMESTANE]
Inhibition [1]: 13.66% | Inhibition [2]: -6.95%

C[N+]1(C)CCC(OC(=O)C(O)(c2ccccc2)C2CCCC2)C1.[Br-] (stereo unspecified) [GLYCOPYRRONIUM BROMIDE]
Inhibition [1]: 11.8%

CN1C(=O)CN=C(c2ccccc2)c2cc([N+](=O)[O-])ccc21 [NIMETAZEPAM]
Inhibition [1]: 10.78% | Inhibition [2]: 1.04%

O=C1CN=C(c2ccccc2)c2cc([N+](=O)[O-])ccc2N1 [NITRAZEPAM]
Inhibition [1]: 7.65% | Inhibition [2]: 5.89%

CCOC(=O)C1=C(COCCN)NC(C)=C(C(=O)OC)C1c1ccccc1Cl (stereo unspecified) [AMLODIPINE]
Inhibition [1]: -19.31% | Inhibition [2]: 5.81%

Cc1nnc2n1-c1ccc(Cl)cc1C(c1ccccc1)=NC2 [ALPRAZOLAM]
Inhibition [1]: 16.72% | Inhibition [2]: 0.08%

CC(=O)OCC[N+](C)(C)C.[Cl-] [ACETYLCHOLINE CHLORIDE]
Inhibition [1]: 11.31% | Inhibition [2]: 4.11%

Nc1nc(F)nc2c1ncn2[C@@H]1O[C@H](CO)[C@@H](O)[C@@H]1O [FLUDARABINE]
Inhibition [1]: 11.26% | Inhibition [2]: 42.2%

Cn1c(=O)c2nc[nH]c2n(C)c1=O.O [THEOPHYLLINE]
Inhibition [1]: -24.23% | Inhibition [2]: 7.82%

Br.Br.CN1CC[C@]2(c3cccc(O)c3)Cc3nc4ccccc4cc3C[C@H]2C1.O
Inhibition [1]: 5.38% | Inhibition [2]: 1.66%

c1ccc(Cn2ccnc2)cc1
Inhibition [1]: 13.36% | Inhibition [2]: -1.92%

Cl.FC(F)(F)c1cccc(N2CCNCC2)c1 [N- (3-TRIFLUOROMETHYLPHENYL)PIPERAZINE HYDROCHLORIDE (TFMPP)]
Inhibition [1]: -3.1% | Inhibition [2]: 6.36%

COC(=O)N1CCN(C(=O)Cc2ccc(Cl)c(Cl)c2)C(CN2CCCC2)C1.O=C(O)/C=C/C(=O)O (stereo unspecified)
Inhibition [1]: 12.27% | Inhibition [2]: 2.23%

Cl.c1ccc2c(CC3=NCCN3)cccc2c1 [NAPHAZOLINE HYDROCHLORIDE]
Inhibition [1]: 21.19% | Inhibition [2]: 2.28%

CNCC(O)c1ccc(O)cc1 (stereo unspecified) [OXEDRINE]
Inhibition [1]: -16.09% | Inhibition [2]: 6.6%

COc1ccc(C(CN(C)C)C2(O)CCCCC2)cc1.Cl (stereo unspecified) [VENLAFAXINE HYDROCHLORIDE]
Inhibition [1]: 5.17% | Inhibition [2]: 7.16%

CCCCCNC(=N)N/N=C/c1c[nH]c2ccc(OC)cc12.O=C(O)/C=C\C(=O)O [TEGASEROD MALEATE]
Inhibition [1]: 22.85% | Inhibition [2]: -0.84%

CC[C@]1(O)CC[C@H]2[C@@H]3CCC4=CCCC[C@@H]4[C@H]3CC[C@@]21C [ETHYLESTRENOL]
Inhibition [1]: -6.51% | Inhibition [2]: 3.02%

CN[C@@H]1C[C@@H](c2ccc(Cl)c(Cl)c2)c2ccccc21.Cl [INDATRALINE HYDROCHLORIDE]
Inhibition [1]: -18.12% | Inhibition [2]: 7.7%

c1ccc2c(c1)Nc1ccccc1S2 [PHENOTHIAZINE]
Inhibition [1]: -22.92% | Inhibition [2]: 9.21%

CC(=O)OC1C([N+]2(C)CCCCC2)C[C@H]2C3CC[C@H]4C[C@H](OC(C)=O)C([N+]5(C)CCCCC5)CC4(C)[C@H]3CCC12C.[Br-].[Br-] (stereo partly specified)
Inhibition [1]: 8.65% | Inhibition [2]: 6.22%

CCOC(=O)C1(c2ccccc2)CCN(CCC(C#N)(c2ccccc2)c2ccccc2)CC1.Cl [DIPHENOXYLATE HYDROCHLORIDE]
Inhibition [1]: 14.18% | Inhibition [2]: -7.43%

Oc1ncnc2[nH]ncc12 [ALLOPURINOL]
Inhibition [1]: 15.53% | Inhibition [2]: 6.23%

COCCCOc1ccnc(C[S+]([O-])c2nc3ccccc3[nH]2)c1C (stereo unspecified) [RABEPRAZOLE]
Inhibition [1]: 10.37% | Inhibition [2]: 7.16%

Cl.Oc1ccc2c3c1OC1C(O)CC[C@@]4(O)[C@@H](C2)N(CC2CCC2)CC[C@]314 (stereo partly specified)
Inhibition [1]: 18.7% | Inhibition [2]: -2.31%

C#C[C@]1(OC(C)=O)CC[C@H]2[C@@H]3CCC4=CC(=O)CC[C@@H]4[C@H]3CC[C@@]21C [NORETHINDRONE ACETATE]
Inhibition [1]: 11.13% | Inhibition [2]: -1.23%

COc1cc([C@@H]2c3cc4c(cc3[C@H](O)[C@H]3COC(=O)[C@H]23)OCO4)cc(OC)c1OC [PODOFILOX]
Inhibition [1]: 6.19% | Inhibition [2]: 3.91%

NS(=O)(=O)c1cc(C2(O)NC(=O)c3ccccc32)ccc1Cl (stereo unspecified) [CHLORTHALIDONE]
Inhibition [1]: 15.62% | Inhibition [2]: -0.28%

CN(C)C(=O)C(CCN1CCC(O)(c2ccc(Cl)cc2)CC1)(c1ccccc1)c1ccccc1.Cl [LOPERAMIDE HYDROCHLORIDE]
Inhibition [1]: 6.46% | Inhibition [2]: 2.77%

N=C(NCc1ccc(Cl)cc1)SCCCc1c[nH]cn1 [CLOBENPROPIT]
Inhibition [1]: -4.61% | Inhibition [2]: -3.53%

Cl.O.Oc1ccc2c3c1O[C@H]1c4[nH]c5ccccc5c4C[C@@]4(O)C(C2)N(CC2CC2)CC[C@]314
Inhibition [1]: -20.11% | Inhibition [2]: 6.59%

COc1cc(N)c(Cl)cc1C(=O)NC1CN2CCC1CC2.Cl.O (stereo unspecified) [ZACOPRIDE HYDROCHLORIDE]
Inhibition [1]: -3.02% | Inhibition [2]: 7.58%

CC[N+](C)(C)c1cccc(O)c1.[Cl-] [EDROPHONIUM CHLORIDE]
Inhibition [1]: 15.74% | Inhibition [2]: 2.93%

Br.COc1ccc2c3c1O[C@H]1C[C@@H](O)C=C[C@@]31CCN(C)C2 [GALANTAMINE HYDROBROMIDE]
Inhibition [1]: 13.66% | Inhibition [2]: 3.62%

CN1[C@@H](CC(=O)c2ccccc2)CCC[C@H]1C[C@H](O)c1ccccc1.Cl [LOBELINE HYDROCHLORIDE]
Inhibition [1]: 13.97% | Inhibition [2]: -0.94%

CC(C)c1cccc(C(C)C)c1O [PROPOFOL]
Inhibition [1]: -2.39% | Inhibition [2]: -13.59%

C[C@H](CCC(=O)O)[C@H]1CC[C@H]2[C@@H]3[C@@H](O)C[C@@H]4C[C@H](O)CC[C@]4(C)[C@H]3CC[C@]12C [URSODIOL]
Inhibition [1]: 5.15% | Inhibition [2]: 2.26%

Cc1ccc(-c2nc3ccc(C)cn3c2CC(=O)N(C)C)cc1.Cc1ccc(-c2nc3ccc(C)cn3c2CC(=O)N(C)C)cc1.O=C(O)C(O)C(O)C(=O)O [ZOLPIDEM TARTRATE]
Inhibition [1]: 4.54% | Inhibition [2]: -2.63%

O.O=P1(N(CCCl)CCCl)NCCCO1 (stereo unspecified) [CYCLOPHOSPHAMIDE]
Inhibition [1]: 2.64% | Inhibition [2]: 1.99%

COc1cc(CNC(=O)CCCC/C=C\C(C)C)ccc1O [ZUCAPSAICIN]
Inhibition [1]: 14.17% | Inhibition [2]: 0%

CC(C)[C@]12O[C@H]1[C@@H]1O[C@]13[C@]1(O[C@H]1C[C@H]1C4=C(CC[C@@]13C)C(=O)OC4)[C@@H]2O [TRIPTOLIDE]
Inhibition [1]: 14.16% | Inhibition [2]: -9.75%

CCN(C(C)=O)c1cccc(-c2ccnc3c(C#N)cnn23)c1 [ZALEPLON]
Inhibition [1]: 2.73% | Inhibition [2]: 4.96%

CC(O)(CS(=O)(=O)c1ccc(F)cc1)C(=O)Nc1ccc(C#N)c(C(F)(F)F)c1 (stereo unspecified) [BICALUTAMIDE]
Inhibition [1]: -1.51% | Inhibition [2]: 6.59%

Source: ChEMBL document CHEMBL4513141, “CO-ADD screening of NIH (USA) - Clinical Collection” (2021)
